Assay outcomes (PubChem)
Anesthetic bind: candidate novel general anesthetic via apoferritin binding; P02791; apoferritin/1-aminoanthracene competitive binding, fluorescence; Potency, µM (highest dose often 77.5 µM), without a hit: at the top dose activity change, negative = displacement, most hits filed as inhibitors; 0.074% of 350,000 active; note: % is set by controls: 0 for no effect and ±100 for the full control effect; nearly all actives have a fitted effect of over 20% in size
Target sequence (P02791 2-175 limits assumed): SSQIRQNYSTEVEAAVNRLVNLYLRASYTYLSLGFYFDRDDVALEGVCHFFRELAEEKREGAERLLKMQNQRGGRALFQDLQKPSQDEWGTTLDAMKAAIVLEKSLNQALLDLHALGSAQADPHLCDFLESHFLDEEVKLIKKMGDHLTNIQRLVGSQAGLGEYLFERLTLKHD
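Horse-spleen apoferritin (10 uM) was mixed with 50% saturated 1-aminoanthracene in PBS, exposed to compounds for 10 min at room temperature, and read for fluorescence (ex 380 nm, em 535 nm). Competitive displacement was fitted with a four-parameter Hill equation.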
HepG2 tox: HepG2 cytotoxicity, counter-screen for TGF-b inhibitors. HepG2 CAGA-GFP viability, ATP luminescence, 18 h. Potency, µM (doses to about 46.1 µM), inactives show top-dose activity change, negative = cytotoxicity, hits mostly cytotoxic. 0.76% of 410,000 active. AID 588856
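HepG2 CAGA-GFP cells (1000/well, DMEM with 1% FBS) received compound, then TGF-beta at 500 pg/mL final, and were incubated 18 hours at 37 degrees C. Viability was read by CellTiter-Glo luminescence. Media-only wells were set as complete cell-killing and DMSO as no toxicity.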
TGFb inhibitor: inhibitors of TGF-b signaling; HepG2 CAGA-GFP TGF-b/SMAD3 reporter, GFP fluorescence, 18 h; TGF-beta stimulated, 500 pg/mL final; Potency, µM (top dose mostly 46.1 µM), inactives show at the top dose activity, negative = inhibition, most hits filed as inhibitors; 1.2% of 410,000 active; note: % is set by controls: 0 for no effect and ±100 for the full control effect; nearly all actives have a fitted effect of over 65% in size
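Cell-based qHTS in HEPG2 carrying a CAGA-GFP Smad reporter; compounds added before 500 pg/mL final TGF-beta, 18 h incubation at 37 degrees C, GFP fluorescence quantified per cell by imaging cytometry.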
ATXN2 expr inh: ATXN2 expression inhibition. HEK-293 ATXN2-luciferase reporter, luminescence, 24 h. Potency, µM (doses to about 57 µM), inactives show at the top dose activity change, negative = inhibition, actives largely listed as inhibitors. 0.72% of 360,000 active; note: % is set by controls: 0 for no effect and ±100 for the full control effect; nearly all actives have a fitted effect of over 55% in size
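ATXN2-luciferase reporter cells (luciferase flanked by upstream and downstream ATXN2 gene portions) were treated 24 h at 37 °C with compounds at up to 57 uM. SteadyGlo luminescence gave expression; GF-AFC fluorescence gave viability.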
ATXN viability: cell viability loss in ATXN counter-screen; S2 cells (HEK-293 line with an ATXN2-luciferase reporter) viability, CellTiter-Fluor protease fluorescence, 24 h; AID 651635; 0.49% of 400,000 active; Potency, µM (top dose mostly 56.7 µM), actives largely listed as cytotoxic; note: nearly all actives have a fitted effect of over 40% in size
Active calls of the source: *; i = inactive; ? = inconclusive; nt = not tested or not shown; [ ] = another dose, or the depositor's remark. In the library only some 2.4% were active in any assay of this set; here they are far more common. Calls come from the whole dose curve; as a rule, active = well fitted curve in the direction sought with a large enough effect; inconclusive = small, poorly fitted or top-dose-only effect, or another doubt; inactive = no such curve, though single readings can be large; an effect the other way counts as inactive or inconclusive. Potency is the fitted concentration of half-maximal effect.

SMILES	Anesthetic bind	HepG2 tox	TGFb inhibitor	ATXN2 expr inh	ATXN viability
C[n+]1ccc(/C=C/c2cc[n+](C)c3ccccc23)c2ccccc21	nt	-68.7%	7.08µM*	nt	nt
Cc1cccc2nc(-c3cccnc3)c(Nc3ccc(C(C)C)cc3)n12	-2.1%	-33.3%	?	15.8µM*	12.6µM*
CCCCCCCN(C(=O)CCl)c1cccc(C)c1	1.3%	-28.4%	?	25.1µM*	nt
COc1cc(NC(=O)CN2c3ccccc3CC2C)cc(OC)c1OC (stereo not drawn)	-9.2%	-23.5%	3.2%	-1.5%	i
CCOc1ccc(NC(=O)c2nc(S(=O)(=O)Cc3ccc(C)cc3)ncc2Cl)cc1	nt	12.6µM*	?	nt	nt
CC(C)C(NS(C)(=O)=O)c1nnc2n1CCN(Cc1ccc3cccnc3c1)CC2 (stereo not drawn)	nt	nt	nt	nt	i
Cc1ccc(NC(=O)Cc2coc3ccc(C(C)C)cc23)cc1Cl	-1.0%	-32.1%	11.2µM*	-8.4%	?
COC(=O)c1ccccc1NC(=O)c1nc(S(=O)(=O)Cc2ccccc2)ncc1Cl	-8.0%	-17.8%	0.8%	nt	?
COc1ccc(NC(=O)c2nc(S(=O)(=O)Cc3ccc(C)cc3)ncc2Cl)cc1	57.3%	8.91µM*	nt	nt	nt
O=S1(=O)CCN(C2CCCCCCC2)CC1	nt	3.1%	-5.1%	nt	i
CC(C)=CCCC1(C)C=Cc2c(c(C)cc3c2[nH]c2cc(O)ccc23)O1 (stereo not drawn)	?	11.2µM*	11.2µM*	?	28.2µM*
O=C(CCCCCCNC(=O)c1cnc(N(c2ccccc2)c2ccccc2)nc1)NO	nt	nt	nt	137.8%	nt
O=C(N/N=C/c1ccc([N+](=O)[O-])o1)c1sc2ccccc2c1Cl	1.2%	-185.7%	?	nt	31.6µM*
COC(=O)NC(/C(C(=O)OC)=C(\C)NCc1ccccc1)c1ccc2ccccc2c1 (stereo not drawn)	141.0%[15.3 µM]	nt	nt	nt	nt
S=C1NC2=C(CCC/C2=C\c2ccc(Cl)cc2)C(c2ccc(Cl)cc2)N1 (stereo not drawn)	-1.8%	8.7%	17.8µM*	13.9%	i
C[C@@H]1C/C=C/C=C/C=C/C=C/[C@H](O[C@@H]2O[C@H](C)[C@@H](O)[C@H](N)[C@@H]2O)C[C@@H]2O[C@](O)(C[C@@H](O)C[C@H]3O[C@@H]3/C=C/C(=O)O1)C[C@H](O)[C@H]2C(=O)O	nt	nt	nt	nt	i
COc1c(OC(C)=O)ccc(/C=C/c2ccc3ccccc3n2)c1[N+](=O)[O-]	?	-52.7%	?	-40.9%	22.4µM*
Cc1cc(C)cc(OCC(=O)NNC(=O)CCC(=O)NCc2ccccc2)c1	5.4%	-9.2%	-1.6%	-8.3%	i
C=CC(=O)N1C/C(=C/c2ccc(Cl)cc2)C(=O)/C(=C\c2ccc(Cl)cc2)C1	nt	5.01µM*	2.24µM*	2.82µM*	0.891µM*
COc1ccc(C2(CNC(=O)C(=O)Nc3ccc(C)c(Cl)c3)CCCC2)cc1OC	-8.0%	-53.2%	12.0%	10.6%	i
CCn1c(=S)sc2c(=O)[nH]c(SCC(=O)Nc3cc(OC)ccc3OC)nc21	-15.5%	-0.2%	-20.9%	1.9%	i
COc1ccc(N2CCN(C(=O)c3cn(C4CCCCC4)c(=O)c4c3c3ccccc3n4C)CC2)cc1	130.7%	-86.3%	?	-7.9%	11.2µM*
CC(C)(C)c1cc(C(=O)NNc2cc(C(F)(F)F)ccc2Cl)n(Cc2ccccc2)n1	-15.0%	10µM*	11.2µM*	?	i
O=C1c2ccccc2-[n+]2ccc3c([nH]c4ccccc43)c21	nt	nt	nt	2.73µM*	nt
CCCSc1ncc(Cl)c(C(=O)N(Cc2ccccc2)c2ccc(OC)cc2)n1	-13.5%	-27.5%	nt	nt	nt
SMILES	Anesthetic bind	HepG2 tox	TGFb inhibitor	ATXN2 expr inh	ATXN viability
CC(C)N1CCc2c(sc(NC(=O)c3ccc(S(=O)(=O)N4CCc5ccccc54)cc3)c2C(N)=O)C1	-22.3%	12.6µM*	?	?	?
c1ccc2nc(-c3ccc(N4CCOCC4)cc3)ccc2c1	-2.1%	-19.6%	?	3.55µM*	i
Cc1ccnc(NC(=O)c2cc([N+](=O)[O-])cc([N+](=O)[O-])c2)c1	-3.7%	-3.7%	-4.1%	2.9%[11.3 µM]	i
CN(Cc1nccn1C)C(=O)C1CCC(=O)N(Cc2cccc(C(F)(F)F)c2)C1 (stereo not drawn)	-5.0%	5.1%	15.9%	10.9%	i
CCCCCCCCN1C(=O)[C@H](CC(=O)NCc2ccc(OC)c(OC)c2)C[C@@]2(C(=O)OCC)CCCC=C12	nt	nt	nt	?	14.1µM*
Nc1[nH]c(C(=O)c2ccccc2)c(-c2ccccc2Br)c1C(=O)NCCc1c[nH]c2ccccc12	nt	nt	nt	?	20µM*
CCc1cc(SC#N)cc(CC)c1NC(=O)CCl	-13.9%	-81.3%	7.94µM*	?	?
